JMJD2A Tudor – JMJD2A Tudor domain (human) inhibition | O75164 | AlphaScreen JMJD2A-Tudor / H3K4me3 peptide binding | Potency, µM (series often up to 114 µM), actives largely listed as inhibitors | actives 4.4% (n = 390,000); note: nearly all actives have a fitted effect of over 50% in size
PLK1 PBD inh – blocks phosphopeptide binding to human PLK1 polo-box domain; P53350; Potency, µM, usual class: inhibitors; AID 720504; actives 2.8% (n = 360,000); Plk1 PBD binding of FITC phosphopeptide, fluorescence polarization; note: series mostly up to about 57 µM; nearly all actives have a fitted effect of over 65% in size
Target sequence (P53350 whole entry, looked up, the tested form may be a part): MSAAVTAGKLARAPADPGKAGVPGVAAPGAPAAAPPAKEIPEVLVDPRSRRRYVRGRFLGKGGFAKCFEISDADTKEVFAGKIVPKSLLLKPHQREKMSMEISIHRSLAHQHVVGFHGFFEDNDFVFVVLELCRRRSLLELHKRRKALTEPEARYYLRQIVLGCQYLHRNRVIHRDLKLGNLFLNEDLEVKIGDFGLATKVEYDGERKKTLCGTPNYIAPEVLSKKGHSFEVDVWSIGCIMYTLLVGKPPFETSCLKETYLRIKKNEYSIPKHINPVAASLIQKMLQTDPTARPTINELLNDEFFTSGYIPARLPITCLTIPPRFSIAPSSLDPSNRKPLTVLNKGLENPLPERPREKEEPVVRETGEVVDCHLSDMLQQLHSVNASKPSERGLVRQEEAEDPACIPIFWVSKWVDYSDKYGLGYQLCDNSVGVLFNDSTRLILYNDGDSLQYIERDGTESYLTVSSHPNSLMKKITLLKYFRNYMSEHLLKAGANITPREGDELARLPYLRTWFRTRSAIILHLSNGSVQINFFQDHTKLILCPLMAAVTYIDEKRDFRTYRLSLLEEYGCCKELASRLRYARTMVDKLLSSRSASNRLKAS
Sfp inh – Sfp phosphopantetheinyl transferase inhibition; Q9F4F7; Biochemical Sfp PPTase activity, qHTS; Potency, µM, most hits filed as inhibitors; actives 3.5% (n = 310,000); AID 1490;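 note: the enzyme is Sfp with the accession as filed and its product quenches rhodamine fluorescence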
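Step 1, compound plus 15 nM Sfp-PPTase, 15 min, room temperature. Step 2, add rhodamine-CoA (5 uM) and BHQ-2-YbbR (12.5 uM). Step 3, read 525/598 nm fluorescence at 0 and 30 min.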
HP1b binding inh – blocks HP1-beta chromodomain binding to methylated histone tails | AlphaScreen HP1-beta / biotin-H3K9me3 peptide binding | actives 0.56% (n = 390,000) | Potency, µM (series often up to 114 µM), actives largely listed as inhibitors | P83916; note: nearly all actives have a fitted effect of over 70% in size
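Compound inhibition of the preformed complex between 50 nM HP1-beta and 50 nM biotinylated H3K9me3 peptide was read by AlphaScreen. Buffer was PBS pH 7.4 with 0.01% Tween-20. Incubations ran 30 min at room temperature, with 10 ug/mL donor/acceptor beads.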
G9a block – G9a (human) methyltransferase inhibition; actives 8.8% (n = 350,000); G9a H3K9 monomethylation, AlphaScreen, 2 h; Potency, µM (titrated, usually from 102 µM), hits mostly inhibitors; AID 504332; note: nearly all actives have a fitted effect of over 75% in size
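Chemiluminescent proximity detection of H3K9 monomethylation, read after 10 min bead incubation in the dark. Reaction: 20 nM G9a, 500 nM biotin-H3K9 peptide, 20 uM SAM cofactor, 2 h, room temperature, following 15 min enzyme-compound preincubation.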
BAZ2B inh – BAZ2B (human) inhibition. AlphaScreen BAZ2B-H3K14Ac peptide displacement. actives 4.4% (n = 360,000). Potency, µM (doses to about 114 µM), most hits filed as inhibitors. Q9UIF8; note: nearly all actives have a fitted effect of over 60% in size
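Protein-peptide AlphaScreen: BAZ2B 50 nM, b-H3K14Ac 50 nM, 1x PBS pH 7.4 + 0.01% Tween-20. Preincubation 30 min RT; cpd 30 min RT (top 110 uM); beads 20 min RT, light-protected.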
A number is an active result; - = inactive; ? = inconclusive; . = no result given; [ ] = another dose, or the depositor's remark. A selection: hits, their analogues and other compounds. The true share with any hit is near 12%. Calls come from the whole dose curve; as a rule, active = well fitted curve in the direction sought with a large enough effect; inconclusive = small, poorly fitted or top-dose-only effect, or another doubt; inactive = no such curve, though single readings can be large; an effect the other way counts as inactive or inconclusive.

SMILES	JMJD2A Tudor	PLK1 PBD inh	Sfp inh	HP1b binding inh	G9a block	BAZ2B inh
O=C(CCc1ccc(S(=O)(=O)NC2CCCCC2)cc1)NCc1ccc(Cl)cc1	-	-	-	-	-[2.33 µM]	-
O=C(NCCc1ccc(Cl)cc1)C1CCN(S(=O)(=O)c2ccc3[nH]ccc3c2)CC1	-	.	.	-	-	-
Cc1cc(C)nc(NN2C(=O)/C(=C/c3ccccc3)SC2=S)n1	-	-	32µM	-	40µM	-
CCc1cc(=O)[nH]c(SCc2nc(-c3cccc(Cl)c3)no2)n1	-	.	.	-	?	-
COc1ccc2[nH]c(C(=O)N3CCC(CO)(Cc4cccc(C(F)(F)F)c4)CC3)c(C)c2c1	-	-	-	-	79µM	-
Cn1cc(Br)c(C(=O)Nc2sc3c(c2C(N)=O)CCCC3)n1	-	-	-	-	35µM	-
O=[N+]([O-])c1cccc(C(=S)N2CCN(c3ccccc3F)CC2)c1	?	9.47µM	-	?	20µM	?
COC/C=C/C1=CC2=CC(=O)C(C)(OC(=O)c3ccco3)C(=O)C2=CO1 (stereo unspecified)	.	.	56.2µM	.	?	50.1µM
COc1ccc(S(=O)(=O)c2cc3cc(C(C)(C)C)cc(O)c3oc2=O)cc1	?	.	.	-	16µM	25µM
COCCNC(=O)C(c1ccc(C)o1)N(CCOC)C(=O)Cn1nnc2ccccc21 (stereo unspecified)	-	27µM	-	-	-	-
C#CCOCCOCCOCCNc1nc(N2CCN(C(=O)[C@H]([C@@H](C)CC)n3cc(CCCCN)nn3)CC2)nc(N2CCN(C(=O)[C@H](C)n3cc(CCC(=O)O)nn3)CC2)n1	-	-	?	-	79.4µM	?
C=CCN1CCc2c(cc(O)c(O)c2Br)[C@@H](c2ccccc2)C1	?	-	-	-	8.9µM	.
CC(C)C(=O)SCCCCCCC(=O)Nc1nc(-c2ccccc2)cs1	.	.	-	.	.	.
COc1ccc(N2CC(C(=O)NNC(=O)c3ccc(Br)cc3)CC2=O)c(OC)c1 (stereo unspecified)	-	-	.	-	-	-
COc1ccc(NC(=O)CSc2nnc(C)c3ccccc23)cc1	-	-	-	-	50µM	-
CCN(C(=O)CSc1nnc(-c2cc(OC)c(OC)c(OC)c2)o1)c1ccccc1	?	.	.	-	-	56.2µM
CCc1ccc(NS(=O)(=O)c2ccc(C)c(C(=O)N3CCOCC3)c2)cc1	-	-	-	-	?	-
COc1cccc(C2/C(=C(\O)c3c(C)nc4c(C)cccn34)C(=O)C(=O)N2CCCN(C)C)c1 (stereo unspecified)	.	.	-	.	50µM	-
Fc1ccc(C2Nc3cccc4cccc(c34)N2)cc1	?	?	?	?	-[2.33 µM]	?
Oc1ccc(/C=N/Nc2ccc(C(F)(F)F)cn2)cc1	-	-	-	-	-	-
CCOc1ccc(C(=O)NC(=S)Nc2ccccc2N2CCOCC2)cc1Br	-	-	-	-	?	-
O=C(CCc1ccccc1)NC1(Cc2ccccc2)CCN(CCCc2ccccc2)C1=O (stereo unspecified)	-	-	.	-	-[0.501 µM]	-
CC(C)(C)c1ccc(OCC(=O)Nc2ccc3c4c(cccc24)C(=O)NC3=O)cc1	79µM	?	-	-	.	-
CC(=O)c1ccc(NC(=O)Cn2c(=O)n(Cc3ccco3)c(=O)c3sc4ccccc4c32)cc1	-	.	.	-	-	-
O=C(NCCCN1CCCCCC1)c1cc2c(=O)oc3ccccc3c2s1	-	-	-	-	79µM	-
SMILES	JMJD2A Tudor	PLK1 PBD inh	Sfp inh	HP1b binding inh	G9a block	BAZ2B inh
COc1ccc(N(Cc2cc3ccccc3[nH]c2=O)S(=O)(=O)c2ccc(OC)cc2)cc1	-	-	-	-	.	-
OCCN1CCN(c2cc(-c3ccccc3)c3ccccc3n2)CC1	0.79µM	-	-	?	?	40µM
CC(=O)Nc1ccc(C(=O)OCC(=O)N(Cc2ccccc2)C(C)(C)C)cc1	-	-	-	-	-	-
COc1ccc(C2C(C(=O)c3ccco3)=C(O)C(=O)N2c2nnc(C)s2)cc1OC (stereo unspecified)	25µM	-	-	-	50µM	-
Cc1cccc(CN(CC(=O)N/N=C/c2ccco2)S(=O)(=O)c2ccc(Cl)cc2)c1	79µM	-	-	?	?	50µM
O=[N+]([O-])c1ccc(NNS(=O)(=O)c2cc(Cl)ccc2Cl)nc1	-	?	35µM	-	-[0.501 µM]	-
O=C1CN(C(=O)c2ccc(S(=O)(=O)N3CCCC3)cc2)C(c2ccccc2)c2cc(Cl)ccc2N1 (stereo unspecified)	-	.	.	-	-	-
O=[N+]([O-])c1cccc(S(=O)(=O)Nc2cccc(-c3ccc(N4CCOCC4)nn3)c2)c1	-	-	.	-	10µM	-
O=C(Nc1ccc(Cl)cc1)OCCn1nnnc1C(c1ccccc1)N1CCOCC1 (stereo unspecified)	-	-	-	-	-[12.7 µM]	-
Cc1cc(C(=O)N/N=C/c2cc(Cl)cc([N+](=O)[O-])c2O)c2ccccc2n1	56.2µM	-	-	?	?	39.8µM
O=C(Nc1ccc(F)cc1)C(CCc1ccccc1)N1CCN(c2cccc(C(F)(F)F)n2)CC1 (stereo unspecified)	.	-	.	.	.	.
CN(C)c1nc(C=C(C#N)C#N)c(Cl)n1-c1ccc(F)cc1	-	15µM	-	-	?	-
COC1(NS(=O)(=O)c2ccc(Br)cc2)C(C)=CC(=O)C=C1C	-	6.7µM	-	?	?	-
CC1CCCN(c2ccc(/C=C(\C#N)c3nn(-c4ccccc4)c(N)c3C#N)cc2[N+](=O)[O-])C1 (stereo unspecified)	?	-	-	-	22.4µM	?
O=C(/C=C1\OCc2ccccc21)c1ccccc1	.	-	.	.	.	.
Cc1cc(NS(=O)(=O)c2cn(C)nc2C)no1	-	-	-	-	.	-
COc1ccccc1N1CCN(C(c2cccs2)C(C)NC(=O)c2ccco2)CC1 (stereo unspecified)	-	-	-	-	-	-
Cc1ccc(NC(=O)CSc2nc3nc(C)c(Br)cc3[nH]2)cc1F	-	-	-	-	-	-
O=C(O/N=C1/CCCc2occc21)c1ccc(F)cc1	?	12µM	-	-	-	-
CC1CCC2(CC1)NC(=O)N(CC(=O)Nc1sc3c(c1C(N)=O)CCC3)C2=O (stereo unspecified)	?	-	?	-	50µM	50µM
CCc1ccc(OCCCC(=O)Nc2ccc(N3CCOCC3)cc2)cc1	-	-	-	-	.	-
S=c1[nH]nc(-c2cc(-c3ccccc3)n[nH]2)n1/N=C/c1c(Cl)cccc1Cl	45µM	?	40µM	-	4µM	79µM
